# Results published in PubChem BioAssay AID2314 (National Center for Advancing Translational Sciences (NCATS), 2010).
# Several values for one entry are separate records, joined by “and”; a condition that tells them apart may be missing. Identical values can stand only once. The whole screen tested about 300,000 compounds, of which about 37,000 (12%) were called active. Rule as the data show it: active = max response mostly above about 13% (no sharp cut-off); inactive = mostly below about 14%. The entries come from a sample that favours actives as a whole.
# Assay: Cycloheximide Counterscreen for Small Molecule Inhibitors of Shiga Toxin; also: read at 38.3 µM for the half of the compounds with a filed dose; 0% is about no effect
# Conditions: cell reporter, cycloheximide protein synthesis inhibition counterscreen; active compounds read high
row,Structure (SMILES),max response
1,O=C(Nc1ccc2c(c1)OCCO2)c1ccncc1,33.1% (active)
2,CC(Cc1cccs1)NCc1ccc(Cl)cc1 (centres undefined),8.85% (inactive)
3,FC(F)(F)c1nnc2sc(-c3ccco3)nn12,-1.25% (inactive)
4,Cc1ccc2cc(CCNC(=O)c3ccc4c(c3)OCO4)c(=O)[nH]c2c1,-3.03% (inactive)
5,Cc1ccc(C)c(NC(=O)c2ccc(OC(=O)c3ccco3)cc2)c1,12.4% (inactive)
6,COc1ccc(NC(C(=O)Nc2cccc(C(C)=O)c2)c2ccccc2)cc1 (centres undefined),12.5% (active)
7,O=C(CSc1n[nH]c(-c2cccnc2)n1)Nc1ccc(Cl)cc1,1.65% (inactive)
8,COC(=O)N/N=C/c1ccc(/C=N/NC(=O)OC)cc1,-2.42% (inactive)
9,O=C(NC(=S)Nc1ccccc1C(=O)O)c1ccc(-c2ccc(Br)cc2)o1,45.5% (active)
10,CCN(CC)c1ccc(NC(=O)c2ccc(Cl)nc2)cc1,16.7% (active)
11,O=C(N/N=C1\CCSC1)c1cc(Cl)ccc1O,18.7% (active)
12,Cc1ccccc1-c1ccc(C(=O)O)s1,27.3% (inactive)
13,O=c1[nH]c(SCc2ccccc2)nnc1-c1ccccc1,11% (active)
14,O=C(CSC(=S)N1CCOCC1)c1ccccc1,19% (active)
15,CC(=O)C1C(c2ccc(Cl)cc2)NC(=O)NC1(O)C(F)(F)F (centres undefined),-2.92% (inactive)
16,O=C(COC(=O)c1ccc(Cl)nc1)NCc1cccs1,-2.61% (inactive)
17,CCOc1ccc(C(=O)Nc2cccc(SC)c2)cc1,43.4% (active)
18,Cc1oc2nc(SCC(=O)Nc3ccc(S(N)(=O)=O)cc3)nc(NC(=O)c3ccccc3)c2c1C,-2.02% (inactive)
19,Cn1nc(-c2ccccc2)c2cc([N+](=O)[O-])ccc21,1.38% (inactive)
20,COc1cc(NC(=O)C2=CC(c3ccco3)=NS(=O)(=O)N2C)cc(OC)c1OC,2.06% (inactive)
21,O=[N+]([O-])c1ccccc1Nc1ccc(O)cc1,-1.56% (inactive)
22,COc1ccc(N2CC(C(=O)N[C@@H](C)C(=O)N3CCCCC3)CC2=O)cc1 (some centres undefined),-0.721% (inactive)
23,NC(=O)c1ccc(NC(=O)COC(=O)c2ccc([N+](=O)[O-])cc2)cc1,0.779% (inactive)
24,Cc1cc(C)c2nc(N(CCN(C)C)C(=O)/C=C/c3cccs3)sc2c1,-3.7% (inactive)

row,Structure (SMILES),max response
1,CC(=O)Nc1ccc(C(=O)C(Cc2ccccc2)N(C)C)cc1 (centres undefined),9.54% (inactive)
2,CC1CN(C(=O)CCC(=O)NCc2cccnc2)c2ccccc2O1 (centres undefined),0.76% (inactive)
3,Oc1[nH]c2ccc(Br)cc2c1N=Nc1nn[nH]n1,1.76% (inactive)
4,COc1cc(C(=O)N2C(=O)c3cccc(N)c3C2=O)cc(OC)c1OC,2.15% (inactive)
5,CN1CCN(Cc2ccc(OC(F)(F)F)cc2)CC1,-2.95% (inactive)
6,CC(C)(C)c1ccccc1NC(=O)CN1C(=O)NC2(CCCC2)C1=O,-4.11% (inactive)
7,COc1ccccc1C1=Nc2cccc3cccc(c23)N1,-1.72% (inactive)
8,CCc1ccc(Nc2nnc(SCC(=O)c3ccc4c(c3)NC(=O)CO4)s2)cc1,20.5% (active)
9,COc1cccc(NC(=O)c2ccccc2N(Cc2ccccc2)S(C)(=O)=O)c1,1.56% (inactive)
10,COc1ccc(/C=C(/NC(=O)c2ccc(C)cc2)c2nc3ccccc3[nH]2)cc1OC,-2.64% (inactive)
11,Cc1ccc(C(=O)/C=C/c2c(C)nn(-c3ccccc3)c2Cl)cc1,37.8% (active)
12,COc1ccc(/C=C(\C#N)C(=O)NCCCn2ccnc2)cc1,-5.64% (inactive)
13,O=c1[nH]c(CN2CCN(S(=O)(=O)c3ccc4c(c3)OCCO4)CC2)nc2sc3c(c12)CCCC3,-1.21% (inactive)
14,Nc1ccccc1Sc1ccc(C(F)(F)F)cc1[N+](=O)[O-],-0.845% (inactive)
15,COc1ccccc1Oc1ccc(N2CC(C(=O)OCC(=O)c3ccc(F)cc3)CC2=O)cc1 (centres undefined),1.71% (inactive)
16,CC1=C(C)C(=O)OC(C(C)C2CCC3C4CC=C5CC(OC6OC(COC7OC(CO)C(O)C(O)C7O)C(O)C(O)C6O)CC(O)C5(C)C4CCC23C)C1 (centres undefined),7.38% (inactive)
17,Cn1c(=O)[nH]c(=O)c2c1nc(CN1CCN(c3ccccc3F)CC1)n2CCc1ccccc1,2.36% (inactive)
18,CCCc1nc2ccccc2c(C(=O)OCC(=O)c2ccc3c(c2)NC(=O)CO3)c1CC,-2.81% (inactive)
19,CCC(=O)N(Cc1cc2cc(OC)ccc2[nH]c1=O)c1ccccc1C,-0.76% (inactive)
20,CNC(=O)c1csc(Cc2c(Cl)sc3ccc(Cl)cc23)n1,-2.08% (inactive)
21,CCOC(=O)N1CCN(Cc2nnc(-c3ccccc3Cl)o2)CC1,-1.64% (inactive)
22,O=C(NCCNc1ccc([N+](=O)[O-])cc1Cl)c1ccccc1F,12.9% (inactive)
23,CC(=C/c1ccccc1)/C=N/NC(=O)c1cc(C)oc1C,34.8% (active)
24,CCOc1cccc(/C(O)=C2/C(=O)C(=O)N(CCOC)C2c2ccncc2)c1 (centres undefined),3.2% (inactive)

row,Structure (SMILES),max response
1,CN(c1ccccc1)S(=O)(=O)c1ccc(NC(=O)COc2ccccc2)cc1,-1.66% (inactive)
2,O=C(c1cnc(Cl)c(Cl)c1)N1CCN(S(=O)(=O)c2ccc(F)cc2)CC1,-7.24% (inactive)
3,O=C(COC(=O)c1cccs1)Nc1ccccc1Cl,-1.99% (inactive)
4,COc1ccc(CCNC(=O)c2cnc(Cl)c(Cl)c2)cc1,6.51% (inactive)
5,COc1ccc([C@H]2[C@H](C(C)=O)N3N=Cc4ccccc4C3C23C(=O)OC(C)(C)OC3=O)cc1 (some centres undefined),12.2% (inactive)
6,COC(=O)c1sccc1NC(=O)CCC1CCCC1,11% (inactive)
7,CC(=O)Oc1ccc2c(c1)C(=O)c1ccccc1C2=O,8.81% (inactive)
8,COc1cc2c(cc1NC(=O)COC(=O)/C=C/c1ccccc1)oc1ccccc12,0.0459% (inactive)
9,Cc1ccc(NC(=O)Nc2nnc(-c3ccncc3)s2)cc1,-1.9% (inactive)
10,COc1ccc(-c2nc3c(c(SCC(=O)Nc4ccc(C(=O)O)cc4)n2)Cc2ccccc2O3)cc1,12.1% (inactive)
11,COc1ccc([N+](=O)[O-])cc1C1NN=C(c2cccc3ccccc23)S1 (centres undefined),-2.19% (inactive)
12,CCN1C(=S)N[C@@H](CCc2ccccc2)[C@H](C(=O)OC)[C@H]1C,-1.59% (inactive) and -1.62% (inactive)
13,O=C(NCc1ccco1)c1nn2cccnc2c1Cl,7.86% (inactive)
14,CCOc1ccc(-n2c(N)c(C(=O)NCC3CCCO3)sc2=S)cc1 (centres undefined),-1.47% (inactive)
15,Cc1cc(C)c2c(-c3ccc(F)cc3)c(C#N)c(=O)n(C)c2n1,-4.22% (inactive)
16,CC(NCC(=O)Nc1cc(Cl)cc(Cl)c1)c1ccccc1 (centres undefined),-2.23% (inactive)
17,O=C(/C=C\c1cn(-c2ccccc2)nc1-c1cccs1)N1CCOCC1,17.5% (active)
18,O=C(N/N=C/c1ccoc1)c1ccc(Cl)cc1Cl,28.2% (active)
19,CC[C@H](C)[C@H](NC(=O)[C@H](Cc1cnc[nH]1)NC(=O)[C@@H](N)CCC(=O)O)C(=O)N1CCC[C@H]1C(=O)N[C@@H](C)C(=O)O,-2.98% (inactive)
20,CCOC(=O)Cc1csc(SCc2cc(=O)oc3cc(O)ccc23)n1,-1.72% (inactive)
21,Cc1ccc(-n2nc3c(=O)n(C(C)C(=O)NCc4ccc5c(c4)OCO5)nc(C)c3c2C)cc1 (centres undefined),7.33% (inactive)
22,Fc1ccc(-c2ccc(NCCN3CCOCC3)nn2)cc1,34.4% (active)
23,CCCC(C(=O)n1nc(C)cc1C)C(NS(=O)(=O)c1ccc(C)cc1)c1ccccc1 (centres undefined),8.08% (inactive)
24,O=c1c2c(nc3n1CCCCC3)sc1c(O)cccc12,12.7% (inactive)

row,Structure (SMILES),max response
1,Cc1ccc(C)c(NC2=NCC(=O)N2c2ccc3c(c2)OCCO3)c1,17.5% (active)
2,Cc1onc(-c2ccc(Cl)cc2)c1-c1ccnn1S(=O)(=O)c1ccc(Cl)cc1,9.73% (inactive)
3,N#C/C(=C(/O)COc1cccc2ccccc12)c1nc2ccccc2[nH]1,2.08% (inactive)
4,CN(C)c1ccc(-c2nnc(-c3cccnc3)o2)cc1,56.2% (active)
5,O=C(c1ccc(Oc2ccc(Cl)cc2)c([N+](=O)[O-])c1)N1CCCC1,-3.06% (inactive)
6,CCN1CCN(C(=O)C2CCCN(S(=O)(=O)c3ccc(OC)c(OC)c3)C2)CC1 (centres undefined),-4.36% (inactive)
7,O=C(Nc1ccc(Sc2ccc(Br)cc2)cc1)c1ccco1,35.2% (active)
8,CC(=O)Nc1ccc(NC(=O)C2CCCN(S(=O)(=O)c3ccc(Cl)cc3)C2)cc1 (centres undefined),-5.06% (inactive)
9,O=C(CCS(=O)(=O)Cc1ccccc1)Nc1ccc2c(c1)OCCO2,-1.91% (inactive)
10,CCc1ccccc1NC(=O)CN(c1ccc(OC)cc1OC)S(=O)(=O)c1ccccc1[N+](=O)[O-],10.7% (inactive)
11,Cc1ccc(-n2c(C)cc(/C=N/Nc3ccc([N+](=O)[O-])cn3)c2C)c(C)c1,20.7% (inactive)
12,COc1ccc(N2C(=O)C(CC(=O)Nc3ccc(F)cc3)N(CCc3cccs3)C2=O)cc1 (centres undefined),8.62% (inactive)
13,O=C(NCCCN1CCOCC1)c1ccccc1NS(=O)(=O)c1ccc(Br)cc1,2.08% (inactive)
14,CN(C)CCCSc1ccccc1NC(=O)/C=C/c1ccccc1,5.31% (inactive)
15,Cc1ccc(-n2c(SCC(=O)N3CCC(C(=O)O)CC3)nc3ccccc3c2=O)cc1C,25.2% (active)
16,Cc1ccc(-c2ccc(/C=N/NC(=O)CN3CCOCC3)o2)cc1[N+](=O)[O-],12.3% (inactive)
17,CC(=O)c1cnc(SCCN2C(=O)c3ccccc3C2=O)nc1C,6.2% (inactive)
18,COCc1nnc(NC(=O)c2ccc3c(c2)OCO3)s1,45.3% (active)
19,CCOc1cc(NC(=S)NCc2ccco2)c(OCC)cc1NC(=O)c1ccco1,6.2% (inactive)
20,O=C(CN1CCC(O)(c2cccc(C(F)(F)F)c2)CC1)NCCc1ccccc1,-0.807% (inactive)
21,Clc1cccc(N=C2NN=C(c3ccc4c(c3)OCCO4)CS2)c1,74.7% (active)
22,CCOc1ccc(N(C(=O)c2snc(C(N)=O)c2N)C(C(=O)NCC2CCCO2)c2c[nH]c3ccccc23)cc1 (centres undefined),1.95% (inactive)
